Out of some 24,000 compounds screened, about 130 (0.54%) were called active.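 Rule for the calls: active = side scatter shift above 30%; inactive = the rest.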 Shown is part of a subset that was picked to be rich in actives. Square brackets hold non-standard residues; d marks the D form. Peptide text beside a SMILES is read from it. ξ: configuration not given here. ξV = CC(C)C(N)C(=O)O

A short description of the test: inducers of granularity increase in LNCaP cells – cell-based, flow cytometry side scatter, primary screen (AID 795).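 Note: androgen-responsive LNCaP prostate cancer cells in charcoal-stripped serum medium; percent of cells past a gate set so DMSO wells show 10% shift; higher shift means more granular cells and more differentiation.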 The note with it: LNCaP differentiation, 4 d, at 10 µM, active compounds read high. A general note: Flow cytometry measures light scatter and fluorescence of single cells or particles in a stream.
As for `CCOC(=O)N1CCC(NC(=O)Cc2cn(C)c3ccccc23)CC1`, the side scatter shift was 8% (inactive).
On to `COc1ccc(-c2nc(CS(=O)CC(=O)N3CCc4ccccc4C3)c(C)o2)cc1` (stereo not given), for which the side scatter shift was 11% (inactive).
In the case of `O=C(NCCN1CCOCC1)c1ccc2c(c1)ncn2C1CCCC1` it was 8% (inactive); in that of `O=C(O)CCC(=O)Nc1ccc(N2CCOCC2)cc1`, 6% (inactive).
Under `Cc1cc(C)nc(NC2=NCC(=O)N2c2ccc(Cl)cc2)n1` stands 5% (inactive).
Under `CCC(C)(C)n1nnnc1C(c1ccccc1OC)N1CCSCC1` (stereo not given) stands 10% (inactive).
Consider `CCCCOC(=O)NCN1C(=O)C2C3C=CC(C3)C2C1=O` (stereo not given), for which the side scatter shift was 11% (inactive).
In the case of `Cc1ccc(C)c(NC(=O)CSc2nnc(Cc3cccn3C)n2-c2ccc(F)cc2)c1` it was 12% (inactive); in that of `O=C1Nc2c(Br)cc(Br)cc2C1(O)N1CCOCC1` (stereo not given), 13% (inactive).
In the case of `CCOC(=O)C1(c2ccccc2)NC(c2ccc(N(C)C)cc2)C2C(=O)N(C)C(=O)C21` (stereo not given) it was 11% (inactive).
For the molecule `Cc1cc(C(=O)NCCCc2ccccc2)no1`, the side scatter shift was 4% (inactive).
`CCCN1Cc2cccc(C(=O)NCc3ccccc3)c2C1=O`: the side scatter shift was 9% (inactive).
In the case of `CCCCCCn1c(CN2CCCC(C)C2)nc2c1c(=O)n(C)c(=O)n2C` (stereo not given) it was 7% (inactive); in that of `COCCCNC(=O)c1ccc(CNS(=O)(=O)c2ccc(NC(C)=O)cc2)cc1`, 15% (inactive); in that of `CCOc1ccc(NC(=O)N(CCC(C)C)C(C)c2ccco2)cc1` (stereo not given), 7% (inactive).
As to `CCCCN(CC)CCCNC(=O)CS(=O)(=O)Cc1nc(-c2cccc(OC)c2)oc1C`, the side scatter shift was 7% (inactive).
Under `CCN(c1ccc2c(c1)OCO2)S(=O)(=O)c1cc(Br)cc2c1N(C(=O)C1CC1)CC2` stands 6% (inactive); under `COc1ccc(N2C(=O)C3CCCN3C2c2cccs2)cc1` (stereo not given), 9% (inactive); under `O=S(=O)(Nc1ccccn1)c1ccc(Oc2ccccc2)cc1`, 13% (inactive).
Under `CCC(C)Sc1nnc(-c2c[nH]c3ccccc23)n1CCOC` (stereo not given) stands 6% (inactive).
For `Cc1nnc(C)n1/N=C/c1ccc(C(C)C)cc1`, the side scatter shift was 18% (inactive).
Under `COc1ccc(OCc2ccc(-c3nc4ccccc4c(=O)n3N)o2)cc1` stands 6% (inactive); under `CCOC(=O)c1ccc(NC(=O)Cn2nnc(-c3ccc(C)cc3)n2)cc1`, 12% (inactive).
`Cn1c(=O)cc(OCCCC(=O)N2CCN(Cc3ccc4c(c3)OCO4)CC2)c2ccccc21`: the side scatter shift was 12% (inactive).
In the case of `Cc1cc(C)c(C)c(S(=O)(=O)Nc2ccc(O)cc2)c1C` it was 3% (inactive); in that of `COc1ccc(OC)c(N=Cc2c(O)[nH]c3ccccc23)c1`, 48% (active).
For the molecule `Cc1ccc(C(c2sc3nc(C)nn3c2O)N2CCN(c3ccccc3)CC2)cc1` (stereo not given), the side scatter shift is 10% (inactive).
Under `CC(C)Nc1nc(N(c2ccccc2)c2ccccc2)nc(-n2ccnc2)n1` stands 10% (inactive).
For the molecule `COc1ccc(Cc2nnc(NC(=O)Cc3cccs3)s2)cc1`, the side scatter shift was 23% (inactive).
For `COc1ccccc1NC(=O)C1=C(C)Nc2ncnn2C1c1ccc(C)o1` (stereo not given), the side scatter shift was 16% (inactive).
In the case of `CCCSc1nc2c(c(=O)[nH]c(=O)n2C)n1CCc1ccccc1`, the side scatter shift is 9% (inactive).
In the case of `CCOC(=O)C1CCN(C(=O)CSc2cc(=O)n(C)c3ccccc23)CC1` it was 8% (inactive).
`Cc1ccc2nc3n(c(=O)c2c1)CCC3`: the side scatter shift is 8% (inactive).
Under `O=C(CCn1c(=S)[nH]c2ccccc2c1=O)NCCCN1CCCC1=O` stands 6% (inactive); under `CCOC(=O)C1CCCN(C(=O)c2ccc(CS(=O)(=O)c3ccc(Br)cc3)o2)C1` (stereo not given), 8% (inactive); under `CCCS(=O)(=O)N1CCN(C(=O)c2cccs2)CC1`, 14% (inactive).
In the case of `CCn1c(=O)cc(OCC(=O)NCCCN2CCN(c3cccc(Cl)c3)CC2)c2ccccc21` it was 27% (inactive); in that of `COCCN(CC(=O)Nc1ccccc1C)S(=O)(=O)c1ccc(S(=O)(=O)N2CCCC2)cc1`, 3% (inactive); in that of `CCOc1ccccc1NC(=O)c1cc(S(=O)(=O)N2CCC3(CC2)OCCO3)ccc1F`, 7% (inactive).
Regarding `Cc1nc2nc(SCC(=O)NCc3ccco3)nn2c(C)c1Cc1ccccc1`, the side scatter shift was 4% (inactive).
For `O=C(NCc1cccnc1)c1ccc(CS(=O)(=O)c2ccc(Br)cc2)o1`, the side scatter shift is 4% (inactive).
Under `CCCC(=O)N1c2ccccc2NC2=C(C(=O)CCC2)C1c1ccc(F)cc1` (stereo not given) stands 12% (inactive).
Under `O=C1CSC(c2cccc(F)c2)N1c1ccccc1F` (stereo not given) stands 8% (inactive); under `COc1ccc2c(c1)CCc1c(C(=O)Nc3c(C)n(C)n(-c4ccccc4)c3=O)noc1-2`, 1% (inactive); under `COC(=O)c1[nH]c2ccccc2c1NS(=O)(=O)c1ccc(OC)cc1OC`, 10% (inactive).
For `O=C(CCN1C(=O)c2ccncc2C1=O)Nc1ccc2c(c1)OCCO2`, the side scatter shift was 13% (inactive).
In the case of `CC(NC(=O)COc1ccccc1)C(=O)NC1=NCCS1` (stereo not given) it was 13% (inactive); in that of `CC(=O)c1c(N)n(C)c(=O)n(C)c1=O`, 0% (inactive); in that of `Clc1ccc(Cn2ncc3c(NCc4cccnc4)ncnc32)cc1`, 11% (inactive).
Under `CCOC(=O)N1CCN(C(=O)c2ccc(S(=O)(=O)c3ccc(C)cc3)c(NC(C)=O)c2)CC1` stands 8% (inactive); under `COc1ccc(CCNC(=O)c2ccc3c(c2)NC(=O)C(N2CCOCC2)S3)cc1OC` (stereo not given), 18% (inactive).
In the case of `Cc1ccc(S(=O)(=O)N2CCCC2CO)cc1` (stereo not given) it was 16% (inactive).
`NC(=O)CSC1=Nc2ccccc2C2=NC(CCC(=O)NCc3ccc(F)cc3)C(=O)N12` (stereo not given): the side scatter shift was 0% (inactive).
On to `COc1cccc(OCC(=O)Nc2ccccc2C(N)=O)c1`, for which the side scatter shift is 9% (inactive).
In the case of `COc1cc2ccccc2cc1C(=O)Nc1ccc(S(=O)(=O)Nc2cc(C)on2)cc1` it was 12% (inactive); in that of `O=C(NC(=O)c1ccc(Cl)c(Cl)c1)OC1CCS(=O)(=O)C1` (stereo not given), 6% (inactive); in that of `Cc1cccc(N2C(=O)SC(N(CC(=O)O)c3cccc(C)c3)C2=O)c1` (stereo not given), 5% (inactive).
For `Cc1ccc(NC(=O)c2nc[nH]c2C(=O)N2CCCCC2)c(C(=O)c2ccccc2)c1`, the side scatter shift is 14% (inactive).
In the case of `CCOC(=O)C1C(=O)C=C(c2ccc(OC)cc2)CC1c1ccco1` (stereo not given) it was 5% (inactive); in that of `Cc1nc2ccc(NC(=O)N3CCC(c4ccccc4)C3)cc2nc1C` (stereo not given), 11% (inactive).
Under `COc1nc(Oc2ccc(=O)n(C)n2)nc(N(C)C)n1` stands 10% (inactive); under `CCOC(=O)c1ccc2[nH]c(C)c(CN3CCN(C)CC3)c(=O)c2c1`, 10% (inactive).
In the case of `CC(=O)NC(C(=O)NCC(N)=O)C(C)C` (stereo not given) (Ac-[ξV]-Gly-NH2) it was 7% (inactive); in that of `CCc1c(C)nc(N2CCN(Cc3ccccc3)CC2)[nH]c1=O`, 8% (inactive); in that of `Cn1c(C(=O)NCCCN2CCN(c3cccc(Cl)c3)CC2)cc2c(=O)n(C)c3ccccc3c21`, 92% (active).
With `COc1cc(OC)cc(-c2nc3nc(C)c(CCC(=O)NCc4ccco4)c(C)n3n2)c1`, the side scatter shift is 5% (inactive).
For `COc1cccc2cc(C(C)N(CCCN3CCOCC3)C(=O)Nc3ccc(Cl)cc3)oc12` (stereo not given), the side scatter shift was 6% (inactive).
`CC(CCc1ccccc1)NC(=O)c1ccc(Br)o1` (stereo not given): the side scatter shift is 5% (inactive).
In the case of `CC12CN3CC(C)(CN(C1)C3c1ccc(Cl)cc1Cl)C2=O` (stereo not given) it was 7% (inactive); in that of `Cc1ccc(-c2nc(CS(=O)CC(=O)NC3CCCC3)c(C)o2)cc1` (stereo not given), 7% (inactive).
Under `Cc1ccnc(N2C(=O)c3ccccc3C2Nc2ccc3c(c2)OCCO3)c1` (stereo not given) stands 7% (inactive); under `COc1ccc2c(CC(=O)Nc3nnc(C4CC4)s3)coc2c1`, 7% (inactive); under `CCOC(=O)N1CCC(NC(=O)C(C)n2c3ccccc3c3cnn(C)c(=O)c32)CC1` (stereo not given), 6% (inactive).
`O=C(CSc1nc2[nH]ncc2c(=O)n1-c1ccccc1)N1CCCc2ccccc21`: the side scatter shift is 5% (inactive).
In the case of `C/C(=C(\C#N)C(=O)NCCCN1CCOCC1)N(C)C` it was 13% (inactive); in that of `S=C1SCN(CCN2CCOCC2)CN1Cc1ccccc1`, 18% (inactive); in that of `COc1ccc(CC(=O)Nc2ccc(-c3nnc(-c4ccc(C)cc4)o3)cc2)cc1`, 37% (active).
In the case of `O=C(Cn1c(=O)n(Cc2ccco2)c(=O)c2ccccc21)NCC1CCCO1` (stereo not given) it was 3% (inactive); in that of `CCc1nnc(NC(=O)CSc2nnc(Cc3ccccc3)n2-c2ccc(OC)cc2)s1`, 6% (inactive); in that of `O=C(Nn1cnc2ccccc2c1=O)c1ccc(F)cc1Cl`, 9% (inactive).
Turning to `CCCN1CCN(CCCNC(=O)CN2C(=O)COc3ccccc32)CC1`, the side scatter shift is 7% (inactive).
Under `O=C(c1ccco1)N1CCN(c2cccc(Cl)c2)CC1` stands 16% (inactive); under `CCN(Cc1ccccc1)C(=O)CSc1nc(C)cc2c1C(=O)OC2`, 4% (inactive); under `CC1(C)CC(=O)C=C(NCc2ccncc2)C1`, 6% (inactive).
In the case of `O=C(CSc1nnc2ccccn12)c1ccccc1` it was 3% (inactive).
With `O=C(CSC1=Nc2ccccc2C2=NC(c3ccccc3)C(=O)N12)NCC1CCCO1` (stereo not given), the side scatter shift is 8% (inactive).
Consider `Nc1ccc(-n2nncc2-c2ccco2)cc1`, for which the side scatter shift is 2% (inactive).
Under `O=C(COC(=O)c1ccccc1C(=O)c1ccccc1)c1ccco1` stands 7% (inactive); under `Cc1ccc(C(=O)N(CN2CCCC2=O)c2ccc(F)cc2)cc1`, 15% (inactive); under `OCCNCCCCOc1ccccc1F`, 7% (inactive).
With `Cc1ccsc1C(C(=O)NC1CCCCC1)N(C(=O)Cc1cccs1)C1CC1` (stereo not given), the side scatter shift was 9% (inactive).
Under `O=C(CN1C(=O)C2C3C=CC(C3)C2C1=O)NCC1COc2ccccc2O1` (stereo not given) stands 9% (inactive).
Take `O=C1NC(c2ccncc2)Nc2sc3c(c21)CCCC3` (stereo not given): the side scatter shift was 3% (inactive).
Under `Cc1ccccc1N1CC(c2nc3ccccc3[nH]2)CC1=O` (stereo not given) stands 6% (inactive).
In the case of `Cc1nn(Cc2ccc(Cl)c(Cl)c2)c(C)c1NC(=O)c1cc(C2CC2)on1` it was 13% (inactive); in that of `CCOc1c(OC)cc(C2C(C#N)=C(N)Oc3n[nH]c(-c4ccncc4)c32)cc1OC` (stereo not given), 4% (inactive); in that of `O=c1ccn(Cc2ccccc2Cl)cc1`, 3% (inactive).
Under `CCOC(=O)N1CCC(NC(=O)c2cnn3ccccc23)CC1` stands 2% (inactive).
For `CC(C)n1c(NCc2c[nH]c3ccccc23)nc2ccccc21`, the side scatter shift was 14% (inactive).
`CCCC(=O)Nc1cccc(-c2cn3ccsc3n2)c1`: the side scatter shift was 3% (inactive).
Regarding `CCOC(=O)c1c(N)c(C#N)nn1-c1ccccc1C(=O)OC`, the side scatter shift was 6% (inactive).
In the case of `O=c1cc(O)nc(SCc2ccccc2Cl)[nH]1` it was 7% (inactive); in that of `Cc1nc2ccccc2c2oc(C(=O)NCC3CCCO3)cc12` (stereo not given), 11% (inactive); in that of `CC1(C)CN=C(N2CCN(c3ncnc4sc5c(c34)CCCC5)CC2)S1`, 4% (inactive).
In the case of `COc1ccc(N=Cc2c(O)[nH]c3ccccc23)cc1OC` it was 15% (inactive); in that of `O=C(CC(Cc1ccccc1)C(=O)O)NCCc1ccc2c(c1)OCO2` (stereo not given), 6% (inactive); in that of `CCOC(=O)N1CCC(C(N)=O)CC1`, 12% (inactive).
Under `Cn1c2ccccc2c2c(C(=O)N3CCN(c4ccc(F)cc4)CC3)cn(C3CCCC3)c(=O)c21` stands 1% (inactive); under `O=C(c1ccco1)N1CCN(CC(=O)N(C2CCCCC2)C2CCS(=O)(=O)C2)CC1` (stereo not given), 9% (inactive).
In the case of `Cc1cc(=O)n(C)c(=O)n1CCCNc1ccccc1`, the side scatter shift was 9% (inactive).

For the origin of these results see PubChem BioAssay AID795 (NMMLSC, 2007).
